{
  "source": "PubChem BioAssay AID651871",
  "about": "(Sanford-Burnham Center for Chemical Genomics, 2012)",
  "note": "Where “and” joins values, the source holds several entries; their conditions need not be identical. Equal entries are not always repeated.",
  "data": [
    {"system": "H9c2", "assay": "cardiomyocyte survival under oxidative or metabolic stress – cell-based, panel, H9c2 and HL-1, ATP luminescence, set 2, SAR follow-up (AID 651871);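 note: cells exposed to stressor for 2 h before ATP readout; reference of the scale not given here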", "conditions": "H9c2/HL-1 cardiomyocytes, H2O2 oxidative stress, with H2O2, run 2, at 79 µM (top of the series)", "values": [
      {"smiles": "COc1ccc2c(c1OC)C(=O)N1c3ccccc3C(=O)N(Cc3cccc(Cl)c3Cl)C21", "note": "(centres undefined)", "activity (protection/inhibition)": "101% and 61%"},
      {"smiles": "CCOC(=O)c1cccc(NC(=O)CNC(=O)c2cc(-c3cc(OC)c(OC)c(OC)c3)nc3ccccc23)c1", "activity (protection/inhibition)": "114%"},
      {"smiles": "COc1ccc2nc(-c3cc(OC)c(OC)c(OC)c3)cc(C(=O)NCC(=O)Nc3ccc(C(C)=O)cc3)c2c1", "activity (protection/inhibition)": "122% and 100%"},
      {"smiles": "COc1cc(-c2cc(C(=O)Nc3cccc(C(=O)NCc4ccccc4)c3)c3ccccc3n2)cc(OC)c1OC", "activity (protection/inhibition)": "119%"}
    ]}
  ]
}
